Source: PubChem
AmpC inh detg – AmpC beta-lactamase inhibition with detergent present; P00811; AmpC hydrolysis of nitrocefin, absorbance 480 nm, 0.01% Triton; 0.041% of 370,000 active; Potency, µM (series often up to 114 µM), for the others: at the top dose activity change, negative = inhibition, hits mostly inhibitors;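 note: potency is the fitted concentration of half-maximal effect; 0% = no-compound wells and -100% = no-enzyme wells; nearly all actives have a fitted effect of over 25% in size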
Target sequence (P00811 whole entry, looked up): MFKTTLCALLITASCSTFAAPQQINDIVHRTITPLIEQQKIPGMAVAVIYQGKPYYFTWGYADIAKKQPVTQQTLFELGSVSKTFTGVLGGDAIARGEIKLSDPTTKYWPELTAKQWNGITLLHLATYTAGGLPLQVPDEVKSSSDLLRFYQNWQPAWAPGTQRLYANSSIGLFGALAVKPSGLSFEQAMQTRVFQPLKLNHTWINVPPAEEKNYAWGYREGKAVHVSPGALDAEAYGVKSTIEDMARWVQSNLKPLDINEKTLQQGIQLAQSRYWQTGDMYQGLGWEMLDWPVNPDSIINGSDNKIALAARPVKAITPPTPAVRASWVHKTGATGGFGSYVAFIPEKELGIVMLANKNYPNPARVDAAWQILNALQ
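20 mM phosphate pH 7.0 + 0.01% (detergent screen) or 0.0001% Triton X-100; 5.3 nM AmpC reagent; cpd preinc 15 min RT; nitrocefin (800 uM stock) to start; A480 q20 s × 4 min; Activity was normalised to no-enzyme and no-compound control wells.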
Shiga toxin inh – blocks Shiga toxin action in Vero cells. 9.2% of 290,000 active. Vero cells, Shiga toxin protein synthesis inhibition reporter. inhibition, % at 38.7 µM. AID 2315; in the data active = inhibition mostly above about 28%, no sharp cut-off; inactive = mostly below about 43%; note: 0% is about no effect
AmpC no deterg – inhibitors of E. coli AmpC beta-lactamase without detergent | P00811 | AmpC nitrocefin hydrolysis, absorbance 480 nm, 0.0001% Triton | Potency, µM (series often up to 57.1 µM), inactives show at the highest dose activity change, negative = inhibition, usual class: inhibitors | 0.52% of 330,000 active;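 note: potency is the fitted concentration of half-maximal effect; plate controls were no compound for no effect and no enzyme for full effect; nearly all actives have a fitted effect of over 20% in size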
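AmpC (5.3 nM in the dispensed reagent) in 20 mM phosphate pH 7.0 with 0.01% (detergent screen) or 0.0001% Triton X-100 was preincubated with compounds for 15 min at room temperature. Nitrocefin was then added from an 800 uM solution, and hydrolysis was followed at 480 nm.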
CHX counter – counter-screen hit for Shiga toxin inhibitors, cycloheximide | cell reporter, cycloheximide protein synthesis inhibition counterscreen | max response, % | 12% of 300,000 active; in the data active = max response mostly above about 13%, no sharp cut-off; inactive = mostly below about 14%; note: read at 38.3 µM for the half of the compounds with a filed dose; 0% is about no effect
NS1 inh – inhibitors of influenza NS1 protein function; Potency, µM (doses to about 46.1 µM), inactives show at the highest dose activity, positive = more growth; 0.4% of 270,000 active; calls by dose curve; note: potency is the fitted concentration of half-maximal effect; actives are rising curves; nearly all actives have a fitted effect of over 50% in size
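Read-out: OD600 growth recovery of NS1-expressing budding yeast. Cells grown overnight at 30C in -URA glucose medium, washed, resuspended and diluted 1:100 in 2% galactose assay medium, pH 6.0. Same strain lacking NS1 served as positive control.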
Numbers without * were called inactive; ? = inconclusive; . = no result given; + = active, no number; [ ] = dose if it differs, or a comment. The entries come from a sample that favours hits as a whole. Unless noted, calls come from the whole dose curve; as a rule, active = well fitted curve in the direction sought with a large enough effect; inconclusive = small, poorly fitted or top-dose-only effect, or another doubt; inactive = no such curve, though single readings can be large; an effect the other way counts as inactive or inconclusive.

SMILES | AmpC inh detg | Shiga toxin inh | AmpC no deterg | CHX counter | NS1 inh
COc1ccc(C(=O)/C=C/Nc2cccc(C)n2)cc1OC | -12% | + | 114% | 65* | -2%
Nc1nnc(CC(=O)N/N=C/c2ccc(-c3cccc(C(=O)O)c3)o2)s1 | 0% | 142* | -17% | 61* | 3%
COCc1cc(C)nc2sc(C(=O)Nc3ccccc3O)c(N)c12 | 20% | . | . | . | .
COc1cc(/C=N/NC(N)=O)cc(Br)c1OCc1ccc(C)cc1 | 0% | 3 | -26% | 1 | 2%
Cc1ccn2c(CCc3nnc4cc(C)ccn34)nnc2c1 | . | . | . | . | 0%
Cc1cc(-c2ccc(N=Nc3c(S(=O)(=O)O)cc4cc(S(=O)(=O)O)cc(N)c4c3O)c(C)c2)ccc1N=Nc1c(S(=O)(=O)O)cc2cc(S(=O)(=O)O)cc(N)c2c1O | 13µM* | . | -52% | . | .
CN1CCN(CCCBr)CC1 | . | . | . | . | 2%
c1ccc(/C(=N/Nc2nc3ccccc3s2)c2ccccn2)cc1 | . | . | . | . | -44%
O=C(Nc1ccc(N2CCCCC2)cc1)c1ccc2c(c1)OCCO2 | 1% | 75* | -36% | 35* | -15%
CCOc1ccccc1NC(=O)c1cnn2c(C(F)F)cc(-c3ccccc3)nc12 | 17% | . | . | . | .
COc1ccc(-c2nn(-c3ccccc3)cc2/C=N/N2C(=O)CSC2=S)cc1 | 1% | 27 | ? | 29* | -54%
CCOc1ccccc1CNC(=O)c1cc(-c2ccc(OC)cc2)nc2ccc(C(C)C)cc12 | -2% | . | . | . | .
CCC(=O)Nc1ccc2nc(C3CC3)n(Cc3ccc(C(C)(C)C)cc3)c(=O)c2c1 | -13% | 90* | -2% | 57* | 2%
Cc1ccc(-c2noc(C3CCCN(C(=O)c4ccc(F)cc4F)C3)n2)cc1 (stereo not drawn) | -7% | 17 | 71% | 15* | -66%
Cc1nn(C)cc1S(=O)(=O)Nc1cccc(Cl)c1 | -13% | -9 | -13% | -5 | -11%
COc1cccc(OC)c1C1=CC(=O)C[C@H](c2ccc3c(c2)OCO3)C1 | -4% | . | 3% | . | .
CC(C)(C)NC(=O)CSc1nnnn1C(C)(C)C | -14% | 32* | -9% | 25* | -1%
Cc1nc(C)c(-c2ccc(SCC(=O)Nc3ccc(C)c(Cl)c3)nn2)s1 | -3% | -4 | 49% | 11 | 4%
CN(C)c1ccc(NC(=O)COC(=O)c2ccc3c(c2)OCO3)cc1 | . | . | -17% | . | .
COc1ccc2cc3cc(C(=O)N4CCCCC4C)oc3nc2c1 (stereo not drawn) | -5% | 64* | 28% | 34* | 6%
c1ccc(CO[C@H]2NCCN2Cc2ccccc2)cc1 | . | . | . | . | -8%
Cc1ccc(Nc2nc(-c3cccnc3)cs2)cc1Cl | -1% | 78 | -23% | 44* | -62%
C/C(CC(=O)Nc1ccc2c(c1)OCCO2)=N\NC(=O)C(=O)Nc1ccccc1C | -2% | 28 | -24% | 13 | 6%
CCCCC(=O)NC(=S)Nc1cccc(C(=O)O)c1 | 6% | 60* | -13% | 9 | 0%
CCOC(=O)CNC(=O)c1sc(NC(=O)c2ccccc2F)nc1C | -10% | 55* | -16% | 35* | -59%
SMILES | AmpC inh detg | Shiga toxin inh | AmpC no deterg | CHX counter | NS1 inh
Cc1ccc(NC(=O)c2ccc3nc[nH]c3c2)nc1 | 3% | -17 | -13% | -5 | 6%
COc1ccccc1NC(=O)c1ccc(N2CC3CC(C2)c2cccc(=O)n2C3)c(NC(=O)c2ccncc2)c1 (stereo not drawn) | -14% | -3 | 12% | -6 | 2%
Cc1c(NC(=O)Nc2ccc3c(c2)OCO3)cccc1[N+](=O)[O-] | -1% | 77* | -40% | 42* | 2%
O=C(Oc1ccc(/C=N/NC(=O)c2ccco2)cc1)c1ccccc1 | 1% | . | -8% | . | .
CC1=NNC(=O)C1CC(=O)N/N=C/C(Br)=C/c1ccccc1 (stereo not drawn) | 5% | 8 | -14% | 7 | -3%
CNC(=O)c1ccsc1NC(=O)CS(=O)(=O)c1ccc(Cl)cc1 | 2% | -11 | -11% | -5 | 25%
Cc1ccc(NC(=O)/C(C#N)=C/c2ccc(C(C)C)cc2)cc1C | 10% | . | . | . | .
NNC(=O)c1ccc2[nH]c3c(c2c1)CCCC3 | 1% | 16 | 25µM* | 5 | .
O=C(N/N=C/c1ccc(Br)s1)c1ccccn1 | -8% | 84* | -3% | 48* | -3%
N/C(=N\OC(=O)CCC1CCCC1)c1ccccc1 | -4% | 59 | -16% | 20* | -2%
O=C1NC(c2ccccc2OC(F)F)Oc2ccccc21 (stereo not drawn) | 15% | 1 | -21% | 7 | .
COc1ccc(N/N=C/c2c(O)n(-c3cccc(C)c3)c(=O)[nH]c2=O)cc1 | -3% | 48 | -31% | 18* | -1%
CC(=O)Oc1ccccc1-c1nc(C)nc(N(C)C(C)=O)n1 | ? | 38* | -6% | 12* | 0%
Cc1ccc(CONC(=O)c2cccc(C)c2)cc1 | 6% | . | -10% | . | .
CCCN(C(=O)c1cccs1)c1nnc(-c2ccncc2)s1 | -9% | 57* | -10% | 22* | -15%
O=C(Nc1sc2c(c1C(=O)O)CCCC2)c1ccc(F)cc1 | -13% | 49* | -32% | 33* | -75%
O=C(/C=C/c1ccc([N+](=O)[O-])cc1)Nc1cccc(C(=O)Nc2ccccc2C(=O)O)c1 | 5% | 6 | 35µM* | 4 | 11%
c1ccc(SCc2nc3ccccc3[nH]2)nc1 | ? | 60* | -15% | 26* | -13%
Cc1ccc(-c2nc3ccccc3c(=O)n2O)cc1 | -1% | 19 | -20% | 5 | -79%
CCOC(=O)c1c(C)[nH]c(C(=O)COC(=O)c2ccccc2NC(=O)c2ccco2)c1C | -1% | -7 | -24% | 8 | -2%
Cc1ccc(SCC(c2ccccc2)N2CCN(C)CCC2=O)cc1 (stereo not drawn) | . | 52* | . | 31* | .
Fc1ccc(NC(=S)NNc2ncc(C(F)(F)F)cc2Cl)c(F)c1 | 1% | 48* | -5%[2.29 µM] | 21 | -53%
Cc1ccc(-n2[nH]c(C)c(C=Nc3ccc(Br)cn3)c2=O)cc1 | -12% | 3 | -19% | 1 | .
Cc1c(Br)ccc(NC(=O)CCN2C(=O)C3C4CCC(C4)C3C2=O)c1C (stereo not drawn) | 0% | 34* | -9% | 19* | -1%
CCOc1ccc(CNC(=O)CSc2nnc(C)c3c(C)n(-c4ccccc4)nc23)cc1 | 22% | . | . | . | .
Cc1ccc2oc(C(=O)Nc3ccc(S(=O)(=O)Nc4ncccn4)cc3)cc(=O)c2c1 | 14% | . | . | . | .
COc1ccc(NC(=O)Nc2ccc(F)cc2F)c(C)c1 | -6% | 20 | -13% | 35* | -12%
O=C(C[N+]12CCC(CC1)C(CO)C2)c1ccc(Br)cc1 (stereo not drawn) | 5% | 27 | -2% | 7.3* | -2%
O=C(COC(=O)C1CC1)Nc1ccc(N=Nc2ccccc2)cc1 | ? | 79* | -19% | 66* | -1%
Cc1ccc2oc3c(c(=O)c2c1)C(c1ccc(F)cc1)N(Cc1ccc2c(c1)OCO2)C3=O (stereo not drawn) | 25% | . | . | . | .
